PubChem BioAssay (NCI)
The panel holds about 83,000 compounds, 20% with a hit somewhere; the sample as a whole holds those more often.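 Values shown are percent growth following 48 h exposure of cells in 96-well plates to a single concentration of compound; below 10 was considered active.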 Unmarked numbers belong to inactive results. The source made the active and inactive calls.

What was measured:
Experiment in all cases: NCI-60 one-dose screen, 48 h (100 = growth as untreated, 0 = no growth, -100 = all killed)
Conditions in all cases: 10 µM unless noted
SK-MEL-2 melanoma = tested on: SK-MEL-2 melanoma
EKVX NSCLC = tested on: EKVX NSCLC
SN12C renal = tested on: SN12C renal
UO-31 renal = tested on: UO-31 renal
TK-10 renal = tested on: TK-10 renal
ACHN renal = tested on: ACHN renal
CAKI-1 renal = tested on: CAKI-1 renal
A498 renal = tested on: A498 renal
CCRF-CEM leukemia = tested on: CCRF-CEM leukemia
MOLT-4 leukemia = tested on: MOLT-4 leukemia

Compound	growth (SK-MEL-2 melanoma)	growth (EKVX NSCLC)	growth (SN12C renal)	growth (UO-31 renal)	growth (TK-10 renal)	growth (ACHN renal)	growth (CAKI-1 renal)	growth (A498 renal)	growth (CCRF-CEM leukemia)	growth (MOLT-4 leukemia)
Nc1nc(SCc2ccccc2)c2ncn(C3CCCC3)c2n1	94.6%	99.6%	107%	89.9%	125%	-81.5% (active)	102%	102%	96.3%	113%
O=S(=O)(NCCCNc1cc(-c2cn(-c3ccccc3)nc2-c2cccc(O)c2)ccn1)c1ccccc1	74.6%	37.8%	68.7%	37.8%	62.5%	–	43.3%	50.6%	38.5%	37.1%
CN1CCN(Cc2ccc(NC(=O)c3cncc(C#Cc4cnc(N)c5cccnc45)c3)cc2C(F)(F)F)CC1	-27.1% (active)	14.1%	11.6%	2.87% (active)	50.1%	6.51% (active)	–	-27.5% (active)	16.9%	18.1%
C(=N\Nc1ccccn1)/c1ccccn1	48.9%	25.8%	36.5%	-10.7% (active)	–	14.1%	10.5%	22.4%	0.917% (active)	18.8%
Cn1c(=O)c2[nH]c(C(O)C(O)C(O)C(O)CO)nc2n(C)c1=O (configuration not stated)	104%	103%	107%	91.8%	103%	106%	–	106%	105%	103%
Nc1cc(-c2nc3sccn3c2-c2ccnc(NCCCNS(=O)(=O)c3ccc(F)cc3)n2)ccc1F	60.4%	58.3%	48.9%	30.7%	98.3%	32.5%	–	54.3%	21.2%	34%
COc1cnc2c(c1)C(=O)c1c-2n(CCCN2CCNCC2)c(=O)c2cc([N+](=O)[O-])ccc12	77.8%	-64.6% (active)	-71.5% (active)	-79.3% (active)	32.4%	-88.4% (active)	–	16.9%	-23% (active)	-4.73% (active)
COc1ccc(CNc2nccnn2)cc1	108%	99.1%	108%	100%	93.4%	98%	–	90.2%	114%	47.7%
CCN(CC)CCCC(C)Nc1ccnc2c(OC)cccc12 (configuration not stated)	127%	112%	101%	87.4%	120%	122%	–	135%	94.3%	102%
C=C1CC2(OC1=O)C(=O)N(CCCCCCCCCCCCN1C(=O)C3(CC(=C)C(=O)O3)c3ccccc31)c1ccccc12 (configuration not stated)	73.3%	98%	53.1%	76.6%	96.1%	97.8%	–	59.5%	4.77% (active)	2.36% (active)
CNC(=O)c1cc(Oc2ccc3nc(NC(=O)Nc4ccc(N5CCC(N(C)C)CC5)cc4)sc3c2)ccn1	117%	115%	92.3%	87.7%	–	74.1%	90.1%	81.6%	66.5%	61.4%
O=S(=O)(Nc1ccc(F)c(Cl)c1)c1ccc(-c2cnc(C3CC3)o2)cc1	38%	32.2%	49.9%	41.8%	44%	44.5%	–	-14.5% (active)	19.6%	29.5%
COc1ccc(OCC(=O)Nc2ccc(-c3nc4ccccc4s3)cc2C)cc1	94.1%	65%	88.8%	44.7%	–	99.4%	78.4%	101%	89.6%	55.9%
COc1ncc(-c2ccc3ncnc(Nc4cccc(Cl)c4)c3c2)cc1NS(C)(=O)=O	32%	12.1%	29.1%	8.8% (active)	-11.1% (active)	–	14.9%	0.974% (active)	32.5%	-6.32% (active)
N#Cc1c(N)nc(N)nc1Nc1ccc(Br)cc1	91.1%	44.1%	85.1%	65.6%	125%	89%	–	106%	61.1%	76.5%
COc1cc(-c2c3c(nc4c2c(C)nn4-c2ccccc2)-c2ccccc2C(=O)C3=O)cc(OC)c1OC	72.3%	98.3%	90.5%	73.1%	–	82.3%	74.4%	83.7%	54.4%	52.5%
CN[C@@]12CC3(C=CC(=O)C=C3)O[C@]1(Cc1ccc(OC)cc1)N(C)C(=O)N2	74.1%	75.8%	44%	76.2%	88.6%	44.4%	–	75.6%	7.27% (active)	73%
CC1=NNC(=O)C1C (configuration not stated)	99.8%	102%	96.1%	88.2%	–	103%	81.5%	88.6%	97.1%	145%
CSc1[nH]c2ncnc(N)c2c1C#N	91%	83.2%	99.4%	76%	85.4%	97.4%	–	125%	110%	89.7%
COc1ccc(-c2cc(-c3ccc(N(C)C)cc3)nc(NC(=O)c3ccncc3)n2)cc1	116%	99.8%	104%	72.1%	–	98.7%	95%	76.5%	96.8%	111%
COc1ccc2c(c1)C(=O)/C(=C/c1cccc(OCC(=O)Nc3nc4c(s3)CCCC4)c1)O2	-67.3% (active)	-72.6% (active)	28.7%	-78.2% (active)	–	-73.4% (active)	-83.5% (active)	92%	-0.645% (active)	-47.8% (active)
CC(C)[C@H]1COC(=O)N1[C@@H]1C(=O)N([C@@H](CCC(=O)N2CCN(C3CCCC3)CC2)C(=O)N[C@@H]2CCCc3ccccc32)[C@@H]1/C=C/c1cccc(Br)c1	-7.94% (active)	48.2%	38%	31%	–	48.9%	62.5%	0.642% (active)	32.8%	17.9%
O=C(O)c1ccc2c(c1Sc1ccccc1)C(=O)c1ccccc1C2=O	90.5%	36.1%	96.6%	77%	–	95.3%	84.4%	114%	91.9%	113%
CS(CCCCN=C=S)=NC(=O)c1c(F)c(F)c(F)c(F)c1F (configuration not stated)	94.2%	97.8%	61.1%	59.6%	–	52.4%	71.3%	112%	36.8%	66.2%
CCOC(=O)c1cnc2ccc(OC)cc2c1Nc1cccc(S(=O)(=O)NC)c1	102%	104%	92.9%	93.6%	110%	91.5%	–	95.9%	93%	99.2%
C[C@@]1(N2C(=O)OC[C@@H]2c2ccccc2)C(=O)N([C@H](CC(=O)N2CCC(N3CCCCC3)CC2)C(=O)NCc2cccc(C(F)(F)F)c2)[C@@H]1/C=C/c1ccccc1	64.8%	71.7%	74.3%	57.8%	79.1%	75.2%	–	52.3%	42.6%	10.7%
O=C1/C(=C\c2cn(C(=O)c3ccc(Cl)cc3)c3ccccc23)c2ccccc2N1c1c(Cl)cccc1Cl	103%	97.8%	89.5%	77%	119%	97.6%	–	103%	111%	89.6%
CCCCCCCCCC(=O)Oc1ccc(/C(=C(/C)Cc2cccc(OC)c2)c2ccc(OCCN(C)C)cc2)cc1	107%	94.7%	99.2%	92.5%	–	110%	102%	95.8%	103%	115%
COc1cc(/C=N\NC(=O)CN2CCN(c3cc4c(cc3F)c(=O)c(C(=O)N/N=C/c3ccc(O)c(OC)c3)cn4C3CC3)CC2)ccc1O	68%	84.3%	53.4%	76.7%	–	99.2%	82.8%	85.3%	18.9%	5.76% (active)
